The values below come from article PMC7862700, “An all-to-all approach to the identification of sequence-specific readers for epigenetic DNA modifications on cytosine”.

Holding throughout (assay): DAPPL (digital affinity profiling via proximity ligation, sequencing); 10 mM Tris-HCl pH 7.5, 50 mM NaCl, 1 mM DTT, 4% glycerol, room temperature, 30 min; GST-TFs on glutathione beads, 16-mer random dsDNA library, 0.1% formaldehyde crosslink after washing; high values mean tight binding
Common to all, as to details: protein: recombinant; tags: N-terminal GST; dsDNA, one strand shown

One test has as its target T1, ERF (Homo sapiens, UniProt P50548 1-548).
T1 sequence: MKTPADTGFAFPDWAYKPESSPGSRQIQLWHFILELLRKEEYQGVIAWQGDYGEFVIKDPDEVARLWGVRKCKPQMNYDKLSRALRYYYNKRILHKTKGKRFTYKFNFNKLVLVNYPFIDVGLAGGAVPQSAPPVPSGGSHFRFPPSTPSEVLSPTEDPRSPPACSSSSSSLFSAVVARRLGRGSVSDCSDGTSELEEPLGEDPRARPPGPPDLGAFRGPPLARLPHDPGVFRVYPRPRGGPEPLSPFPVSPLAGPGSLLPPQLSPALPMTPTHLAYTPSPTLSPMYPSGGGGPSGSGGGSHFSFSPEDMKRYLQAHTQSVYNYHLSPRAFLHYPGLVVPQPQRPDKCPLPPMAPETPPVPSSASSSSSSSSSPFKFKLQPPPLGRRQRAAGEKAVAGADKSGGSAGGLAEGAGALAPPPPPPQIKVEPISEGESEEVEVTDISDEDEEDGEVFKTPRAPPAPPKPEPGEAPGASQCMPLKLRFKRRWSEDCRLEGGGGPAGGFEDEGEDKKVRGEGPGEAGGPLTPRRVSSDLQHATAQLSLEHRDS
In outline: (§1)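 A tag-only sample was pooled with DNA-barcoded human transcription factors that had been expressed in yeast as GST fusions and captured on glutathione beads. The pools were incubated for 30 min at room temperature with 200 nmole of a random double-stranded 16-mer DNA library in Tris/NaCl/DTT/glycerol buffer, then washed, crosslinked with 0.1% formaldehyde, proximity-ligated (BsaI/T4 ligase, 1 h, 37 °C), PCR-amplified and sequenced on an Illumina NextSeq500. Binding signal is each hexamer's read frequency for a factor divided by its frequency for the tag-only sample.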

The target in a further test is T2, ETV3L (Homo sapiens, UniProt Q6ZN32 1-361).
T2 sequence: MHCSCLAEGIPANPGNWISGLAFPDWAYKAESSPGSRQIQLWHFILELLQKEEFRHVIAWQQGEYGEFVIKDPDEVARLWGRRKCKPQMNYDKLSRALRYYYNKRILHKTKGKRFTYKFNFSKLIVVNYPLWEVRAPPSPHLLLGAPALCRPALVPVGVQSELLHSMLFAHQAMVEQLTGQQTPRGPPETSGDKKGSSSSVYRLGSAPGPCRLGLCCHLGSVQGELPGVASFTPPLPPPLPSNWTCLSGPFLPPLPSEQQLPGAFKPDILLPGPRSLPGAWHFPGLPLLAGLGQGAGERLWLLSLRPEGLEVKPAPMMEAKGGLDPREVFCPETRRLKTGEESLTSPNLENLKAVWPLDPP
In outline:
as §1

The next test deals with T3, ETS2 (Homo sapiens, UniProt P15036 1-469).
T3 sequence: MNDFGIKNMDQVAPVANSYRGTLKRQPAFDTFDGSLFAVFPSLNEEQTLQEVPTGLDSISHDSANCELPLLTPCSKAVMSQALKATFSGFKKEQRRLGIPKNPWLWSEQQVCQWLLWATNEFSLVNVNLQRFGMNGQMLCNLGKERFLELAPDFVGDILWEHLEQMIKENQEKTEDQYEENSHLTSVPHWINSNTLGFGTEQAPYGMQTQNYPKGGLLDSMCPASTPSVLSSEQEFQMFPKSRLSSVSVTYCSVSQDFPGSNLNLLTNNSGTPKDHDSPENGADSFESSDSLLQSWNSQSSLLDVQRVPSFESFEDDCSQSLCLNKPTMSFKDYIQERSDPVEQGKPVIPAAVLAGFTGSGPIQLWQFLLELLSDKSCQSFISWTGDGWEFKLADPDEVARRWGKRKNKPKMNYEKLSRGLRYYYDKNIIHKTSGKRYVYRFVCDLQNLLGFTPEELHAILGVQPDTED
The essentials: as §1

The next test has as its target T4, SPDEF (Homo sapiens, UniProt O95238 1-335).
T4 sequence: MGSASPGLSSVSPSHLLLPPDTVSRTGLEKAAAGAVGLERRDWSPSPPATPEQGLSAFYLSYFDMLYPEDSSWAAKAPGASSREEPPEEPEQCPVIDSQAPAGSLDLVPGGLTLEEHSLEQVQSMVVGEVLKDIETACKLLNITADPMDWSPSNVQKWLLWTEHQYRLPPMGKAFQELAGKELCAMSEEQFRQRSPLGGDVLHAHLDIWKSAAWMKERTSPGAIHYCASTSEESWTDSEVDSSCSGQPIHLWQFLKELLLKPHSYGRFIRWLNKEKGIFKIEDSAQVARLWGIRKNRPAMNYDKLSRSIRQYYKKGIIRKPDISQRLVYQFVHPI
In outline:
as §1

The target of a further test is T5, ETV7 (Homo sapiens, UniProt Q9Y603 1-341).
T5 sequence: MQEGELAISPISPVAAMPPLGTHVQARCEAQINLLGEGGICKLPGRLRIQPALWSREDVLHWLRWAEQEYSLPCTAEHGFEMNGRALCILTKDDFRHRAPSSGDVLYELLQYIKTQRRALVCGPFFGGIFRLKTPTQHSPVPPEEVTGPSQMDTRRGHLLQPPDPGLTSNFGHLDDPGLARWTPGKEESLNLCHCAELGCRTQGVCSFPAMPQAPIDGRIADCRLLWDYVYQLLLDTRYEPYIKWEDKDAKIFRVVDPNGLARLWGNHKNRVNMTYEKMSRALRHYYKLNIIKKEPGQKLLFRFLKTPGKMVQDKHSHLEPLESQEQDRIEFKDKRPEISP
The essentials:
as §1

Another test concerns the target T6, ELF5 (Homo sapiens, UniProt Q9UKW6-2 1-255).
T6 sequence: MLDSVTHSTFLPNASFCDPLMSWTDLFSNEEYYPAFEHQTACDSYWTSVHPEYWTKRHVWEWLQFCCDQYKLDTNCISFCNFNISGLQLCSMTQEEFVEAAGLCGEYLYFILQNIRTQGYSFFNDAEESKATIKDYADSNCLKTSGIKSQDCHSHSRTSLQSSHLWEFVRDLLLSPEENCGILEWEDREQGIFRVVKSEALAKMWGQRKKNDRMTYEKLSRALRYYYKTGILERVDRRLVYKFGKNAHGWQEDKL
The essentials:
as §1

In a further test the target is T7, ETV3 (Homo sapiens, UniProt P41162-2 1-143).
T7 sequence: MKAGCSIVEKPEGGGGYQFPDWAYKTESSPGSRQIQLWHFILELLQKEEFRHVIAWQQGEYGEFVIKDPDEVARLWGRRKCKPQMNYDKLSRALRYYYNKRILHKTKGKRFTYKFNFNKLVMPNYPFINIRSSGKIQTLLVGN
The essentials: as §1

In a further test the target is ETV6 (Homo sapiens, UniProt P41212 1-452). The essentials: as §1
Chain of ETV6 (P41212 whole entry): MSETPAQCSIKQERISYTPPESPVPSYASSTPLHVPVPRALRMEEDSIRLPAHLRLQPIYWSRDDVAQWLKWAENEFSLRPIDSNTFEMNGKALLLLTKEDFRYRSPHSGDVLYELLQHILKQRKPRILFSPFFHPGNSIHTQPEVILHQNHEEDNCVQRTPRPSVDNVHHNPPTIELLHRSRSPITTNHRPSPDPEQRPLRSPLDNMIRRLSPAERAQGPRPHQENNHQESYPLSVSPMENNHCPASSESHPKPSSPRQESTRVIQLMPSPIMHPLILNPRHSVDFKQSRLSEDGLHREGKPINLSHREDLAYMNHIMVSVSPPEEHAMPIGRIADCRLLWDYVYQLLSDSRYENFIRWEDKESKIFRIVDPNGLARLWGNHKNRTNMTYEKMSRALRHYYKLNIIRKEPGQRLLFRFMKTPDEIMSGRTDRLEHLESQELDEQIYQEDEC

For TGTAAA, the binding signal in the test with ERF is 1.23 fold enrichment (6-mer frequency, TF over GST control); in the test with ETV3L, 1.22 fold enrichment (6-mer frequency, TF over GST control); with ETS2, 1.24 fold enrichment (6-mer frequency, TF over GST control); with SPDEF, 1.16 fold enrichment (6-mer frequency, TF over GST control); with ETV7, 1.13 fold enrichment (6-mer frequency, TF over GST control); with ELF5 it was 1.1 fold enrichment (6-mer frequency, TF over GST control). Moreover, the binding signal with ETV3 is 1.2 fold enrichment (6-mer frequency, TF over GST control); with ETV6 it was 1.03 fold enrichment (6-mer frequency, TF over GST control).

Turning to TCTGTG, the binding signal with ERF is 1.15 fold enrichment (6-mer frequency, TF over GST control); with ETV3L, 1.2 fold enrichment (6-mer frequency, TF over GST control); with ETS2, 1.13 fold enrichment (6-mer frequency, TF over GST control); in the test with SPDEF, 1.06 fold enrichment (6-mer frequency, TF over GST control); in the test with ETV7, 1.26 fold enrichment (6-mer frequency, TF over GST control); with ELF5, 1.04 fold enrichment (6-mer frequency, TF over GST control). Moreover, the binding signal in the test with ETV3 is 1.04 fold enrichment (6-mer frequency, TF over GST control); in the test with ETV6, 1.07 fold enrichment (6-mer frequency, TF over GST control).

Regarding AAGAAC, the binding signal is 1.08 fold enrichment (6-mer frequency, TF over GST control) with ERF; 1.13 fold enrichment (6-mer frequency, TF over GST control) with ETV3L; 1.18 fold enrichment (6-mer frequency, TF over GST control) with ETS2; 1.23 fold enrichment (6-mer frequency, TF over GST control) in the test with SPDEF; 1.25 fold enrichment (6-mer frequency, TF over GST control) with ETV7; 1.21 fold enrichment (6-mer frequency, TF over GST control) with ELF5. Besides, the binding signal in the test with ETV3 is 1.11 fold enrichment (6-mer frequency, TF over GST control); with ETV6, 1.27 fold enrichment (6-mer frequency, TF over GST control).

In the case of CAAGAA, the binding signal with ERF was 1.12 fold enrichment (6-mer frequency, TF over GST control); in the test with ETV3L it was 1.09 fold enrichment (6-mer frequency, TF over GST control); with ETS2, 1.07 fold enrichment (6-mer frequency, TF over GST control); with SPDEF, 1.06 fold enrichment (6-mer frequency, TF over GST control); with ETV7 it was 1.14 fold enrichment (6-mer frequency, TF over GST control); with ELF5, 1.08 fold enrichment (6-mer frequency, TF over GST control). Further, the binding signal in the test with ETV6 was 1.04 fold enrichment (6-mer frequency, TF over GST control).

For the sequence ACAAAA, the binding signal is 1.18 fold enrichment (6-mer frequency, TF over GST control) with ERF; 1.2 fold enrichment (6-mer frequency, TF over GST control) in the test with ETV3L; 1.2 fold enrichment (6-mer frequency, TF over GST control) with ETS2; 1.11 fold enrichment (6-mer frequency, TF over GST control) with SPDEF; 1.15 fold enrichment (6-mer frequency, TF over GST control) with ETV7; 1.21 fold enrichment (6-mer frequency, TF over GST control) with ELF5. In addition, the binding signal in the test with ETV3 was 1.13 fold enrichment (6-mer frequency, TF over GST control); with ETV6, 1.17 fold enrichment (6-mer frequency, TF over GST control).

For the sequence TCAAAT, the binding signal in the test with ERF was 1.01 fold enrichment (6-mer frequency, TF over GST control); with ETV3L, 1.13 fold enrichment (6-mer frequency, TF over GST control); with ETS2 it was 1.09 fold enrichment (6-mer frequency, TF over GST control); with SPDEF it was 1.11 fold enrichment (6-mer frequency, TF over GST control); with ETV7, 1.14 fold enrichment (6-mer frequency, TF over GST control); with ELF5, 1.07 fold enrichment (6-mer frequency, TF over GST control). Also, the binding signal with ETV3 was 1.07 fold enrichment (6-mer frequency, TF over GST control); with ETV6, 1.07 fold enrichment (6-mer frequency, TF over GST control).

TAACTT: the binding signal in the test with ERF is 1.32 fold enrichment (6-mer frequency, TF over GST control); in the test with ETV3L it was 1.47 fold enrichment (6-mer frequency, TF over GST control); in the test with ETS2 it was 1.38 fold enrichment (6-mer frequency, TF over GST control); with SPDEF, 1.28 fold enrichment (6-mer frequency, TF over GST control); with ETV7, 1.25 fold enrichment (6-mer frequency, TF over GST control); with ELF5 it was 1.44 fold enrichment (6-mer frequency, TF over GST control). Further, the binding signal in the test with ETV3 was 1.41 fold enrichment (6-mer frequency, TF over GST control); with ETV6, 1.32 fold enrichment (6-mer frequency, TF over GST control).
